High-throughput results as filed in PubChem.
In the library only some 4.8% were active in any assay of this set; here they are far more common.
hgDAF-12 ag: agonists of H. glycines DAF-12 nuclear receptor. HEK293 GAL4-hgDAF12 UAS-luciferase reporter, agonist luminescence; normalized to butyrate control. activation, % at 6.8 µM. 370,000 tested, 1.8% active;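 active = activation above a cutoff set at the mean of all screened compounds plus 3 SD, cut at about 10% in these data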
DAX1 inh-1: inhibitors of DAX1 repression of SF-1 activated StAR promoter. HEK293T StAR-luciferase reporter, SF-1/DAX-1 repression relief. inhibition, % at 6.8 µM. 370,000 tested, 1.1% active. AID 652010;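 active = inhibition above the mean over all tested compounds plus 3 SD, cut at about 3.6% in these data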;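 note: higher inhibition means more luminescence from relief of DAX-1 repression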
ssDAF-12 act: S. stercoralis DAF-12 activation, primary screen; HEK293 ssDAF-12/GRIP1 lit1-tk-luc reporter, luminescence; % of 3 µM dafachronic acid response; activation, % at 6.8 µM; 370,000 tested, 1% active; AID 652126;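 active = activation above the mean over all tested compounds plus 3 SD, cut at about 0.9% in these data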
SMARCA2 act: SMARCA2 function activation, primary screen. MG213 cells, MMTV-luciferase reporter, dexamethasone, overnight. activation, % at 9.1 µM. 370,000 tested, 1% active; in the data active = activation above about 7.8%
hcDAF12 agonist: activates DAF-12 receptor from parasite H. contortus; HEK293 hcDAF-12 lit1-tk-luc reporter, luminescence; 0% DMSO, 100% Δ7-dafachronic acid; activation, % at 6.8 µM; 370,000 tested, 1.4% active; AID 652067;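 active = activation above the mean of all tested compounds plus 3 SD, cut at about 5.5% in these data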
DAX1 inh-2: inhibits human nuclear receptor DAX1; HEK293 Gal4-DAX1 luciferase reporter, luminescence; inhibition, % at 6.75 µM; 340,000 tested, 0.99% active;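 active = inhibition above the mean over all tested compounds plus 3 SD, cut at about 4.2% in these data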;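 note: inhibition shows as a rise in luminescence from relieved DAX1 repression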
Target sequence (P51843 207-470 limits assumed): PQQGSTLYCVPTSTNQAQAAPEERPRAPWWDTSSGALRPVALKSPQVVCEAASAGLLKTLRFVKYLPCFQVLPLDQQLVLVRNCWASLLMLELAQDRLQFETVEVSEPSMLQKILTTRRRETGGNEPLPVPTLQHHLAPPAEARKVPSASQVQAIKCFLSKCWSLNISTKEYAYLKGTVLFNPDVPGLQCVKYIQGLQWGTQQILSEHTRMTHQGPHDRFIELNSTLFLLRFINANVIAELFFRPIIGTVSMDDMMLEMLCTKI
SMARCA2 conf: confirmation of SMARCA2 (BRM) function activators; shares compounds with SMARCA2 act; MG213 cells, MMTV-luciferase with dexamethasone, luminescence, overnight; MG213 cells expressing E1A, Rb sequestered; DMSO wells 0%, reference activator 100%; activation, % at 9.1 µM; 3,500 tested, 30% active; AID 652260;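 active = activation above its plate's cutoff, the mean activation of tested wells plus 3 SD, cut at about 7.9% in these data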
VP16 Luc act: activates GAL4-VP16 luciferase, flagging SMARCA2 activator hits. 3,500 tested, 41% active. HEK293 GAL4-VP16 pG5luc reporter, luciferase luminescence; scaled: DMSO wells 0%, SAHA wells 100%. activation, % at 9.1 µM. shares compounds with SMARCA2 act;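 active = activation above the solvent-only control well mean plus 3 SD, averaged across control plates, cut at about 5.2% in these data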
Hits are given with their value; i = inactive; nt = no result shown.

SMILES | hgDAF-12 ag | DAX1 inh-1 | ssDAF-12 act | SMARCA2 act | hcDAF12 agonist | DAX1 inh-2 | SMARCA2 conf | VP16 Luc act
Cc1ccc(/C=C/C(=O)Nc2nccs2)o1 | i | i | i | 11 | i | i | 8.4 | 10
Cc1cc(C(=O)Nc2sc3c(c2C#N)CCC3)no1 | i | i | i | i | i | i | nt | nt
CC(=O)Nc1nnc(COc2ccccc2)s1 | i | i | i | 8.4 | i | i | i | i
Cc1ccc(Cc2c(-c3ccc(C)cc3)nc3ccc(Br)cn23)cc1 | i | i | i | i | i | i | nt | nt
O=C(Nc1cccc2c1CCCC2)C1CCN(c2nnnn2-c2ccccc2)CC1 | i | i | i | i | i | i | nt | nt
COc1ccccc1OCCNC(=O)c1ccc(C(C)(C)C)cc1 | i | i | i | 8.2 | i | i | i | i
Cc1ccc2nc(-c3ccc4c(c3)OCCO4)cn2c1 | i | i | i | i | i | i | nt | nt
CCN(CC)CCCNC(=O)c1ccc2c3n(nc2c1)-c1ccc(Cl)cc1CO3 | i | i | i | 11 | i | i | 23 | 7.2
C/C(=N\Nc1ccc(S(N)(=O)=O)cc1[N+](=O)[O-])c1ccco1 | i | i | i | i | i | i | nt | nt
Cc1sc(NC(=O)c2cc(-c3ccc(Cl)cc3)nc3ccccc23)c(C(N)=O)c1C | i | i | i | i | i | i | nt | nt
CCN(CC)S(=O)(=O)c1cc(NC(=O)C(C)N(C)CC(=O)Nc2c(C)cccc2C)ccc1C (stereo unspecified) | i | i | i | 9.2 | i | i | i | i
COc1ccc(-c2cnc3c(NC=O)cc(-c4ccc(S(C)(=O)=O)cc4)cn23)cc1OC | i | i | i | 11 | i | nt | 11 | i
Cc1cc(C)cc(-n2ncc3c2CCCC3NC(=O)CCN2Cc3ccccc3C2=O)c1 (stereo unspecified) | i | i | i | i | i | i | nt | nt
N/C(Cc1ccc(Cl)cc1Cl)=N\OC(=O)Cc1cccs1 | i | i | i | i | i | i | nt | nt
C/C(=N\NC(=O)c1ccccc1OCc1ccc(F)cc1)c1ccccn1 | i | i | i | 17 | i | i | i | 7.6
COC(=O)C(C)(C)ONC(=O)Nc1ccccc1Br | i | i | i | i | i | i | nt | nt
COc1ccc(-c2cnc3c(NC=O)cc(-c4ccccc4)cn23)cc1OC | i | i | i | 14 | i | nt | 10 | 6.1
COc1ccc(OCc2cccc(C(=O)Nc3cc(C)on3)c2)cc1 | i | i | i | i | i | i | nt | nt
N=C1C(c2nc3ccccc3[nH]2)=C(O)CN1c1ccccc1 | i | i | i | 8.2 | i | i | 9.0 | 7.4
C/C(=N\NC(N)=S)c1ccccc1 | i | i | i | 8.0 | i | i | i | i
Cc1ccc(OCC(O)CN2C(=O)NC(C)(C)C2=O)cc1 (stereo unspecified) | i | i | i | i | i | i | nt | nt
COc1cc(N)c(Cl)cc1C(=O)OCC(=O)N1c2ccccc2NC(=O)C1(C)C | i | i | i | 9.1 | i | i | i | i
O=C(OCC1CC(c2ccccc2Cl)=NO1)c1ccc(Br)cc1 (stereo unspecified) | i | i | i | 11 | i | i | i | i
COc1ccc(-c2nc(C#N)c(NCc3cccnc3)o2)cc1OC | i | i | i | 10 | i | i | i | i
Cc1cc(NC(=O)CC2CCCC2)ccc1Br | i | i | i | 11 | i | i | i | 8.6
SMILES | hgDAF-12 ag | DAX1 inh-1 | ssDAF-12 act | SMARCA2 act | hcDAF12 agonist | DAX1 inh-2 | SMARCA2 conf | VP16 Luc act
O=C(c1cc(-c2ccc(Cl)c(Cl)c2)on1)N1CCCCCC1 | i | i | i | i | i | i | nt | nt
Cc1cccc(NC(=O)CN2C(=O)N/C(=C\c3ccccc3OCc3ccc(C(=O)O)cc3)C2=O)c1 | i | i | i | 8.7 | i | i | i | i
COc1ccc(C(=O)NC2CCCCC2)cc1S(=O)(=O)N1CCOCC1 | i | i | i | 15 | i | i | i | i
COc1cccc(NC(=O)c2cnc[nH]2)c1 | i | i | i | i | i | i | nt | nt
COC(=O)c1cc(=O)n2c(-c3ccccc3)csc2n1 | i | i | i | i | i | i | nt | nt
O=c1cc(CN2CCN(c3cccc(C(F)(F)F)c3)CC2)nc2sccn12 | i | i | i | i | i | nt | nt | nt
Clc1nccc(NCc2ccccc2)n1 | i | i | i | i | i | i | nt | nt
CC(=O)NCCc1ccc(C(=O)COC(=O)c2cccn2C)cc1 | i | i | i | 9.2 | i | i | i | i
Cc1ccc(Nc2cc(C(=O)NCCCN3CCOCC3)c3ccccc3n2)cc1C | i | i | i | i | i | i | nt | nt
CCc1sc(C(=O)NCc2ccco2)cc1C | i | i | i | 11 | i | i | i | i
Cc1ccc2[nH]c(=O)c(COC(=O)c3cccs3)cc2c1 | i | i | i | 8.6 | i | i | i | i
COc1ccc(N2CCN(CCCNC(=O)Cn3c(=O)c4cccn4c4c(C)ccnc43)CC2)cc1 | i | nt | i | nt | i | nt | nt | nt
COc1ccc(-c2nnc(SCC(=O)Nc3ccc(S(=O)(=O)Nc4cc(C)nc(C)n4)cc3)n2-c2ccc(OC)cc2)cc1 | i | i | i | 10 | i | nt | i | i
CCOc1ccc(S(=O)(=O)N2CCC(C(=O)NCc3ccccc3CN3CCCC3)CC2)cc1 | i | i | i | 12 | i | i | i | i
CC(C)CNC(=O)COC(=O)c1ccc(Cl)c(S(N)(=O)=O)c1 | i | i | i | i | i | i | nt | nt
COCc1[nH][nH]c(=O)c1C=NCC(=O)OC | i | i | i | i | i | i | nt | nt
N/C(=N\OC(=O)c1ccc(Cl)cc1Cl)c1ccncc1 | i | i | i | 12 | i | i | 11 | 20
CC1CCCCN1S(=O)(=O)c1ccc(S(=O)(=O)N2CCCC2)cc1 (stereo unspecified) | i | i | i | 8.9 | i | i | i | i
O=C(CCN1C(=O)C2CC=CCC2C1=O)N1CCN(c2ccccn2)CC1 (stereo unspecified) | i | i | i | i | i | i | nt | nt
c1ccc2c(c1)COc1c3ncccc3nn1-2 | 13.0 | i | i | 13.1 | i | i | 8.2 | 8.4
Cc1ccc(NC(=O)C2C(C(=O)O)C3C=CC2C32CC2)cc1 (stereo unspecified) | i | i | i | 9.8 | i | i | i | i
COc1cccc(NC(=O)CN2C(=O)NC3(CCc4ccccc43)C2=O)c1 (stereo unspecified) | i | i | i | 9.0 | i | i | i | i
O=C1CCC(C(=O)OCC(=O)Nc2ccc(SC(F)F)cc2)=NN1 | i | i | i | i | i | i | nt | nt
CC(=O)Nc1ccc(NC(=O)C2(C)Cc3c(-c4cccc(C(F)(F)F)c4)ccnc3O2)cc1 (stereo unspecified) | i | i | i | i | i | nt | nt | nt
